According to PubChem BioAssay AID720537 (National Center for Advancing Translational Sciences (NCATS), 2013):
The whole screen tested about 1,600 compounds, of which about 55 (3%) were called active. Roughly 10% stayed inconclusive and do not appear here. Calls follow the shape of the dose curve; as a rule, active = well fitted inhibition curve with a large enough effect; inconclusive = small, poorly fitted or top-dose-only effect; inactive = no such curve, though single readings can be large or run the other way. Only a sample is shown. Entries that show only a call come without a potency.

assay: qHTS for Inhibitors of TGF-b: Hit Validation in HepG2 Cells using COP promoter; details: HepG2 COP-GFP TGF-b reporter, GFP fluorescence, 18 h, cells stimulated by added recombinant TGF-beta; series mostly up to 46.1 µM; also: nearly all actives have a fitted effect of over 70% in size
Text: TGF-b is a main component in the TGF-b signaling pathway which plays diverse roles in cellular and development pathways. TGF-b is the mediated by the transcription factors Smads. Although the Smad-dependent pathway is the primary canonical TGF-b signaling node, TGF-b1 can also activate alternative signaling pathways, including those involving MAPK (ERK, JNK and p38). This interaction may mediate or enhance Smad-dependent responses, or can exert Smad-independent effects. The complexity of this signaling cascade allows the TGF-b superfamily to perform unique, overlapping or redundant functions. We believe that targeting the TGF-beta pathway at the Smad-transcription factor level may eliminate the consequences of disrupting the entire pathway and offer specificity without affecting other signaling pathways. Smad3 is the primary transducer of TGF-b's signals and Smad3 regulates many functions attributed to TGF-b signaling. We hypothesize that Smad3 inhibitors will selectively eliminate Smad3-specific TGF-beta signals without undesired off-target effects. We aim to identify Smad3-small molecule antagonists using a quantitative high throughput screening (qHTS) approach. A high-throughput assay was developed to screen the NIH Molecular Libraries Small Molecule Repository (MLSMR). This is a cell based assay, where TGF-b is tagged with GFP. This assays tests the hits identified from the primary screen in HepG2 cells, but using a cop promoter rather than a caga promoter. True actives from the primary screen will also be active in this assay. NIH Chemical Genomics Center [NCGC] NIH Molecular Libraries Probe Centers Network [MLPCN] MLPCN Grant: MH087449 Assay Submitter (PI): Sushil Rane, National Institute of Diabetes and Kidney Diseases
Suspensions of trypsinized HEPG2 COP-GFP cells were dispensed into white, tissue culture-treated, solid 1536-well plates at 5uL/well (1000 cells/well final concentration) in DMEM medium supplemented with 1% FBS. Plates were incubated at 37 degrees C for 2 hours, after which 23 nL of compounds or DMSO were delivered to each well using a pin tool. One uL of recombinant TGF-beta in DMEM (1% FBS) was then dispensed (500 pg/mL final concentration), and plates were incubated at 37 degrees C for 18 hours. The plates were measured on an Acumen eX3 Explorer plate reader for GFP fluorescence (ex488/em500-530). GFP values were calculated by determining the mean GFP fluorescence of individual cells, and compiling these values for each well to determine a total well GFP signal. The %Activity was determined from the corrected fluorescence values. A titration of the known TGF-B inhibitor SB431542 was included to monitor plate performance, while unstimulated HEPG2 (-TGF-B) control wells were used to normalize %Activity of identified inhibitors; unstimulated wells corresponded to 100%Activity (full inhibition), while stimulated cell controls (+DMSO) were used to normalize 0%Activity (no inhibition). Concentration-response curves were fitted to the signals arising from the resulting fluorescence. The concentration-effect curves were then classified based on curve quality (r2), response magnitude and degree of measured activity, and compounds were subsequently categorized based on their curve class.
Potency is read from the fitted curve at half-maximal effect.

Question: Which Potency does the source give for O=C(NC1=CC(=O)c2ccccc2C1=O)c1ccccc1 here?
Answer: 16.4 µM (active)

Question: Which Potency does the source give for CC(=O)c1cccc(-c2cnc3c(NC=O)cc(-c4ccc(N(C)C)cc4)cn23)c1 here?
Answer: inactive

Question: Which Potency does the source give for c1ccc2cc3c(NCCN4CCOCC4)ccnc3cc2c1 here?
Answer: inactive

Question: Which Potency does the source give for CC(=NNC(=S)N1CCCCCC1)c1ccccn1 here?
Answer: inactive

Question: For COc1cccc(CNc2nc(NCc3ccccc3OC)nc3ccsc23)c1, which Potency is on record?
Answer: inactive

Question: For CN(C(=O)c1cccc(NC(=O)Cc2cccc([N+](=O)[O-])c2)c1)C1CCCCC1, which Potency is on record?
Answer: inactive

Question: Which Potency does the source give for COc1ccc(-c2onc(C)c2-c2ccc3c(c2)OCCO3)c(O)c1 here?
Answer: inactive

Question: Which Potency does the source give for OCC1OC(n2cnc3c(N4CCCC4)ncnc32)C(O)C1O (stereo not given) here?
Answer: inactive

Question: With CCCOc1ccc(F)cc1-c1cc(C(=O)Nc2ccc(F)c(Cl)c2)[nH]n1 as the compound, how does the Potency read?
Answer: inactive

Question: Which Potency does the source give for COc1cc(NC(=O)c2ccccc2NS(=O)(=O)c2ccc(Cl)s2)cc(OC)c1 here?
Answer: inactive

Question: Which Potency does the source give for COC(=O)N/N=C/c1cn(CCCOc2ccc(C)cc2)c2ccccc12 here?
Answer: inactive

Question: With OCCCNc1nccc(-c2cc(Nc3cccc(Cl)c3)ncn2)n1 as the compound, how does the Potency read?
Answer: inactive

Question: For Cc1ccc(CN2CC(N3CCC(Cc4ccccc4)CC3)CS2(=O)=O)cc1 (stereo not given), which Potency is on record?
Answer: inactive

Question: For Cc1nn(-c2ccccc2)c(C)c1/C=N/NC(=O)CSc1nc2ccccc2c(=O)n1-c1ccccc1, which Potency is on record?
Answer: inactive

Question: Which Potency does the source give for O=C(Nc1nnc(S(=O)(=O)N2CCCCCC2)s1)c1cccc(Br)c1 here?
Answer: inactive

Question: Which Potency does the source give for CCC(C)N1C(=O)S/C(=C/c2ccc(Sc3nc4ccccc4[nH]3)o2)C1=O (stereo not given) here?
Answer: inactive

Question: With O=C(CCC(=O)N1CCN(S(=O)(=O)c2ccc(Cl)cc2)CC1)NCc1cccc(C(F)(F)F)c1 as the compound, how does the Potency read?
Answer: inactive

Question: Which Potency does the source give for Clc1ccc2c(c1)C1=C(C(c3ccncc3)O2)C(c2ccc(Br)cc2)n2ncnc2N1 (stereo not given) here?
Answer: inactive

Question: For c1ccc(-c2cn3c(n2)CCc2ccc4cccnc4c2-3)cc1, which Potency is on record?
Answer: inactive

Question: With CN(C)C(=O)c1cccc(-c2cnc3sc(NCc4ccc5c(c4)OCO5)nn23)c1 as the compound, how does the Potency read?
Answer: inactive

Question: With Clc1ccc(Nc2nc(-c3cccs3)cs2)nc1 as the compound, how does the Potency read?
Answer: inactive

Question: With CC(=O)c1ccc(-c2cnc3c(NC=O)cc(-c4cccc(NS(C)(=O)=O)c4)cn23)cc1 as the compound, how does the Potency read?
Answer: inactive

Question: With COc1ccc(CNC(=O)C[C@H]2C[C@H](C(=O)N3CCOCC3)[C@@]3(CCC4CCCC4)c4[nH]c5ccc(Cl)cc5c4CCN3C2=O)cc1OC as the compound, how does the Potency read?
Answer: inactive

Question: With O=C(Nc1ccc(Br)cn1)c1ccc([N+](=O)[O-])o1 as the compound, how does the Potency read?
Answer: inactive

Question: With Cc1cccc(NS(=O)(=O)c2ccc(-c3cnc(C4CC4)o3)cc2)c1 as the compound, how does the Potency read?
Answer: inactive

Question: With CCCOc1ccccc1C1CC(=O)Nc2cc3c(cc21)OCO3 (stereo not given) as the compound, how does the Potency read?
Answer: inactive

Question: With Cc1cc(C)cc(N(CC(=O)N2CC=C(c3ccccc3)CC2)S(=O)(=O)c2c(C)noc2C)c1 as the compound, how does the Potency read?
Answer: inactive

Question: Which Potency does the source give for COc1ccccc1CSc1ncc(-c2ccc([N+](=O)[O-])cc2)[nH]1 here?
Answer: inactive

Question: For Cc1ccc(-c2nc3ccc(Br)cn3c2Cc2ccccc2C(F)(F)F)cc1, which Potency is on record?
Answer: inactive

Question: Which Potency does the source give for Cc1oc2c(F)c(F)c(F)c(F)c2c1S(=O)(=O)Nc1cccc(C(F)(F)F)c1 here?
Answer: inactive

Question: Which Potency does the source give for CCOC(=O)C1=C(N)N(c2ccc(C)cc2)C2=C(C(=O)CCC2)C1c1cccs1 (stereo not given) here?
Answer: inactive

Question: Which Potency does the source give for Oc1c(CN2CCN(c3ccc(F)cc3)CC2)cc(Cl)c2cccnc12 here?
Answer: inactive

Question: Which Potency does the source give for COc1ccc2nc(N3CCN(C(=O)c4ccc([N+](=O)[O-])o4)CC3)sc2c1 here?
Answer: inactive

Question: Which Potency does the source give for O=C(/C(=C/c1cccc(Cl)c1)c1nc2ccccc2[nH]1)c1ccccc1 here?
Answer: inactive

Question: With O=c1[nH]c(CCl)nc2cc(-c3ccc(Cl)cc3)sc12 as the compound, how does the Potency read?
Answer: inactive

Question: Which Potency does the source give for O=[N+]([O-])c1ccccc1S(=O)(=O)Nc1cccc2cccnc12 here?
Answer: inactive

Question: With O=C(Nc1ccc(Cl)cc1)Nc1nnc(/C=C/c2ccccc2)s1 as the compound, how does the Potency read?
Answer: inactive

Question: With COc1c(C(C)C)oc2cc3oc(=O)ccc3cc12 as the compound, how does the Potency read?
Answer: inactive

Question: With COc1ccc(CC(=O)Nc2ccccc2NC(=O)c2ccco2)cc1OC as the compound, how does the Potency read?
Answer: inactive

Question: With Cc1nc(/N=C(\N)NC(=O)NC2CCCCC2)nc2ccccc12 as the compound, how does the Potency read?
Answer: inactive

Question: With CC1CCc2c(nc3ncnn3c2Nc2ccc(OC(F)(F)F)cc2)C1 (stereo not given) as the compound, how does the Potency read?
Answer: inactive

Question: For Clc1cccc(Cc2c(-c3cccc(Cl)c3)nc3ccc(Cl)cn23)c1, which Potency is on record?
Answer: inactive

Question: With Cn1c(=O)n(C)c2cc(S(=O)(=O)N3CCCc4ccccc43)ccc21 as the compound, how does the Potency read?
Answer: inactive

Question: With COc1cccc2sc(N(CCCN(C)C)C(=O)CCS(=O)(=O)c3ccccc3)nc12 as the compound, how does the Potency read?
Answer: inactive

Question: With COc1cncc(-c2cnc3sc(NCCc4ccccn4)nn23)c1 as the compound, how does the Potency read?
Answer: inactive

Question: For Cc1ccc(C)c(S(=O)(=O)N2CCN(CC(=O)Nc3ccc([N+](=O)[O-])cc3)CC2)c1, which Potency is on record?
Answer: inactive

Question: Which Potency does the source give for CN(C)c1nc(=Nc2cccc(Cl)c2)ss1 here?
Answer: inactive

Question: With Fc1cc(F)c2nc(Nc3nc4c(F)cccc4s3)sc2c1 as the compound, how does the Potency read?
Answer: inactive

Question: Which Potency does the source give for COc1ccc(C(=O)c2c3ccc([N+](=O)[O-])cc3[n+]([O-])n2CCCN)cc1 here?
Answer: inactive

Question: With FC(F)(F)c1ccccc1Cc1c(-c2ccccc2)nc2c3ccccc3ccn12 as the compound, how does the Potency read?
Answer: inactive

Question: For COc1cc(CC(=O)Nc2nc(-c3ccc(F)c(F)c3)cs2)cc(OC)c1OC, which Potency is on record?
Answer: inactive

Question: With CN(C)c1nc(N)nc(CSc2nnnn2-c2cccc3ccccc23)n1 as the compound, how does the Potency read?
Answer: inactive

Question: Which Potency does the source give for Brc1ccc2nc(-c3ccccc3)c(Cc3ccccc3)n2c1 here?
Answer: inactive

Question: For O=C(Nc1ccc(C2CC2(Cl)Cl)cc1)c1cccc([N+](=O)[O-])c1 (stereo not given), which Potency is on record?
Answer: inactive

Question: Which Potency does the source give for CCOc1ccc(CCN2C(=S)N([C@@H](CC(C)C)CN3CCC[C@@H]3CN3C(=S)NC[C@@H]3Cc3ccc(O)cc3)C[C@@H]2CC(C)C)cc1 here?
Answer: inactive

Question: For COc1cc(NC(=O)COC(=O)c2ccc([N+](=O)[O-])s2)cc(OC)c1OC, which Potency is on record?
Answer: inactive

Question: With S=C(NCC1COc2ccccc2O1)Nc1ccc(Br)cc1 (stereo not given) as the compound, how does the Potency read?
Answer: inactive

Question: With Cc1ccc(S(=O)(=O)Nc2nc3ccccc3nc2N2CCc3ccccc3C2)cc1 as the compound, how does the Potency read?
Answer: inactive

Question: For CN(c1ccccc1)S(=O)(=O)c1ccc(C(=O)N2CCN(c3ccccc3Cl)CC2)cc1, which Potency is on record?
Answer: inactive

Question: For COc1ccc(C)cc1S(=O)(=O)N1CCN(S(=O)(=O)c2cc(C(=O)O)ccc2C)CC1, which Potency is on record?
Answer: inactive

Question: With CCCc1cc(-c2n[nH]c(=S)n2CC)c2ccccc2n1 as the compound, how does the Potency read?
Answer: inactive

Question: For COc1ccc(-c2csc(NC3OC(=O)c4ccccc43)n2)cc1 (stereo not given), which Potency is on record?
Answer: inactive

Question: Which Potency does the source give for Cc1cccc(-c2nc(Nc3ccc(O)cc3)c3ccccc3n2)c1 here?
Answer: inactive

Question: Which Potency does the source give for COC(=O)COc1cccc2c(=O)n(CC(=O)NCc3ccccc3)ccc12 here?
Answer: inactive

Question: With Cc1ccnc(NC(=O)C2CCN(S(=O)(=O)c3c(C)c(C)cc(C)c3C)CC2)c1 as the compound, how does the Potency read?
Answer: inactive

Question: Which Potency does the source give for CCOc1ccc(NS(=O)(=O)c2ccc(C(=O)NC3CCN(Cc4ccccc4)CC3)cc2)cc1 here?
Answer: inactive

Question: Which Potency does the source give for Cc1ccc(S(=O)(=O)Nc2ccc3c(c2)C(=O)N([C@H](C)CO)C[C@@H](C)[C@@H](CN(C)C(=O)Nc2cccc4ccccc24)O3)cc1 here?
Answer: inactive

Question: For CN(C)CCNC(=O)c1ccc(Cl)c2cc3ccccc3nc12, which Potency is on record?
Answer: inactive

Question: Which Potency does the source give for COc1cc(/C=C2\Oc3ccc(C#Cc4ccc(O)cc4)cc3C2=O)cc(OC)c1 here?
Answer: inactive

Question: Which Potency does the source give for CCN(CC)C(=O)C1=C(C)N(Cc2ccc(C(C)(C)C)cc2)C(=O)C(CC(=O)NCc2cccc3ccccc23)C1 (stereo not given) here?
Answer: inactive
